Source: PubChem
mIDH1 inhibitor: inhibitors of human mutant IDH1 R132H | IDH1-R132H enzyme, NADPH consumption, diaphorase/resazurin fluorescence | Potency, µM (series often up to 76.6 µM), for the others: at the top dose activity change, negative = inhibition, usual class: inhibitors | actives 0.093% (n = 390,000) | AID 602179; also: nearly all actives have a fitted effect of over 65% in size
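IDH1-R132H (0.5 ug/mL dispensed) in pH 7.5 Tris buffer was preincubated 30 min with compound, then given a substrate mix of 0.016 mM NADPH and 2 mM alpha-KG for 80 min at room temperature; remaining NADPH was read by diaphorase/resazurin fluorescence.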
rTrxR1 inhibitor: blocks rat thioredoxin reductase 1. AID 588453. actives 1% (n = 390,000). recombinant rTrxR1, NADPH fluorescence consumption, selenite substrate. Potency, µM (titrated, usually from 114 µM), for inactives: at the top dose activity change, negative = inhibition, actives largely listed as inhibitors. O89049; also: nearly all actives have a fitted effect of over 65% in size
Target sequence (O89049 whole entry, looked up): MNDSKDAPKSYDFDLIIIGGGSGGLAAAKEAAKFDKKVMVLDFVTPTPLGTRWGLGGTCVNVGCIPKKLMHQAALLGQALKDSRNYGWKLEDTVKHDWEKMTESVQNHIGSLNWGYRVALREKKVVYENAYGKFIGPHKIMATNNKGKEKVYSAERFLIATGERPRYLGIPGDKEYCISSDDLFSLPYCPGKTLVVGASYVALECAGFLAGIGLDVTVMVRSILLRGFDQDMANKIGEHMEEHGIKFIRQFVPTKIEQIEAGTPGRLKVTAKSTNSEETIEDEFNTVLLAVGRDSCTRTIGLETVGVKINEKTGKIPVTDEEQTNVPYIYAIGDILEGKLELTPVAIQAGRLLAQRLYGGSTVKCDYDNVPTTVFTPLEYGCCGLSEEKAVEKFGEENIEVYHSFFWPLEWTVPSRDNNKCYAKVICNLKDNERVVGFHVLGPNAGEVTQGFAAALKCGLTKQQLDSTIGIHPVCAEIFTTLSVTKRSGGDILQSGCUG
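Rat TrxR1 (90 nM in the dispensed reagent) was pre-reduced with 400 uM NADPH for 5 min at room temperature, then incubated with compound for 15 min. After 400 uM selenite was added, NADPH fluorescence (Ex 340/Em 450 nm) was followed for 8 min.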
VDR inhibitor: vitamin D3 receptor (human) inhibition; VDR-SRC2-3 peptide fluorescence polarization, 2 h; actives 0.93% (n = 400,000); Potency, µM, for inactives: max response, negative = inhibition, most hits filed as inhibitors
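Compounds are added to VDR with labelled SRC2-3 coactivator peptide and held 2 h at room temperature. Inhibition of the VDR–peptide interaction is then read as a change in fluorescence polarization.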
Sfp PPTase inh: Sfp phosphopantetheinyl transferase inhibition; Q9F4F7; Biochemical Sfp PPTase activity, qHTS; Potency, µM, inactives show largest response in the series, negative = inhibition, usual class: inhibitors; actives 3.5% (n = 310,000);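 also: the enzyme is Sfp with the accession as filed and its product quenches rhodamine fluorescence; 0% = enzyme reaction without inhibitor and -100% = no enzyme wells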
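Buffer: 50 mM Hepes-Na pH 7.6, 10 mM MgCl2, 0.01% Nonidet P-40, 0.01% BSA. Enzyme 15 nM, pre-exposed to compound 15 min; substrates then added and fluorescence change tracked over 30 min.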
PLK1 PBD inh: PLK1 (human) polo-box domain binding inhibition; P53350; Plk1 PBD binding of FITC phosphopeptide, fluorescence polarization; Potency, µM, for the others: max response, negative = inhibition, hits mostly inhibitors; actives 2.8% (n = 360,000); AID 720504; also: series mostly up to about 57 µM; nearly all actives have a fitted effect of over 65% in size
TrxR1 substrate: is turned over as a substrate by rat TrxR1; O89049; AID 588456; actives 0.01% (n = 390,000); Potency, µM (titrated, usually from 114 µM), inactives show at the highest dose activity change, negative = substrate turnover; purified TrxR1 substrate turnover, NADPH consumption readout; also: nearly all actives have a fitted effect of over 50% in size
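Rat TrxR1, dispensed at 90 nM, was prereduced with 400 uM NADPH (final) for 5 min at ~22 deg C, then incubated with compound 15 min before 400 uM selenite. A first-read NADPH fluorescence drop versus no-compound background flagged substrates.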
Starred values were filed as active, the others as inactive; ? = inconclusive; / = no result shown; [ ] = remark or other dose. The list is not random: actives were taken first. Their share in the collection is about 5.2%. Calls follow the shape of the dose curve; as a rule, active = well fitted curve in the direction sought with a large enough effect; inconclusive = small, poorly fitted or top-dose-only effect, or another doubt; inactive = no such curve, though single readings can be large; an effect the other way counts as inactive or inconclusive. Unless noted, % is scaled to controls: 0 for no effect and ±100 for the full control effect; potency is read from the fitted curve at half-maximal effect.

SMILES	mIDH1 inhibitor	rTrxR1 inhibitor	VDR inhibitor	Sfp PPTase inh	PLK1 PBD inh	TrxR1 substrate
CC(=O)C(C)Oc1ccc2c3c(c(=O)oc2c1)CCCC3 (stereo not drawn)	2%	21%[57.1 µM]	-5%	9%	-8%	40%[57.1 µM]
CC(NC(=O)Cc1ccccc1F)c1ccc(F)cc1 (stereo not drawn)	-3%	18%[57.1 µM]	1%	16%	24µM*	5%[57.1 µM]
COc1ccc(NC(=O)c2cnc(Nc3ccc(C)c(Cl)c3)c3ccccc23)c(OC)c1	-4%	32%	-5%	/	/	28%
C[C@@H]1CCCCO[C@H](CN(C)C(=O)Cc2ccccc2)[C@@H](C)CN([C@H](C)CO)C(=O)c2cc(N(C)C)ccc2O1	24%	/	/	/	-3%	/
O=C1C(=O)c2ncccc2-c2cccnc21	/	/	1.3µM*	0.63µM*	/	/
COc1ccccc1CCNC(=O)C1CCC(=O)N(Cc2ccccc2OC)C1 (stereo not drawn)	6%	?	-22%	12%	-9%	-11%
N#CCCCS(=O)(=O)c1nnnn1-c1ccc(F)cc1Br	/	/	45µM*	7%	/	/
CCN(CC)c1ccc(N=Cc2ccccc2[N+](=O)[O-])cc1	12%	71µM*	?	50µM*	4%	-17%
CCOC(=O)Cc1ccc(Nc2nc3cc(-c4sccc4C)sc3c(=O)n2C)cc1	/	/	/	/	4%	/
Cc1cnc(CNc2ncnc3ccc(-c4ccoc4)cc23)cn1	/	/	?	-26%	/	/
CN1CCS/C1=C/C=C1\SC(=S)N(CC(=O)O)C1=O	0%	-19%	-16%	?	120%	?
Oc1ccc(/C=N/n2c(COc3ccccc3)n[nH]c2=S)c(O)c1	-11%	-5%	12%	56µM*	?	-3%
COc1ccc(-c2nc3scc(CCNS(=O)(=O)c4cccc(C(C)=O)c4)n3n2)cc1	2%	7%[57.1 µM]	1%	/	/	2%[57.1 µM]
COc1cc(/C=C/C(=O)c2ccc([N+](=O)[O-])o2)ccc1O	3%	7.9µM*	?	/	-29%	-1%
Cc1ccccc1-n1c(C)n[nH]c1=S	12%	18%	-15%	79µM*	-27%	21%
O=C(N/N=C1/C[C@@H](O)[C@@H](O)[C@@H]2[C@H]3C(=O)N(c4ccc(F)cc4F)C(=O)[C@@H]3CC[C@@H]12)OCc1ccccc1	/	/	/	-6%	/	/
Cc1nnc(SCc2cc(=O)n3cccc(C)c3n2)s1	13%	9%[57.1 µM]	10%	/	/	0%[57.1 µM]
O=C(O)c1cc(C(=O)O)cc(-c2ccc(/C=c3/sc4nc5ccccc5n4c3=O)o2)c1	7%	-11%[57.1 µM]	8%	7.1µM*	-15%	-4%[57.1 µM]
CC(C)Nc1nc(NC(C)C)nc(NS(=O)(=O)c2ccc(N)cc2)n1	4%	11%	2%	7%	-8%	-8%
c1ccc(COc2ccc(CNCc3cccs3)cc2)cc1	-1%	10%	19%	56µM*	2%	1%
COC(=O)COc1ccc2c(c1)O/C(=C\c1ccco1)C2=O	4%	?	-29%	56µM*	-8%	7%[57.1 µM]
C=CCC[C@H](Cc1ccc(F)cc1)C(=O)OC[C@H](Cc1c[nH]c2ccccc12)NC(=O)[C@@H](CC=C)CC(=O)N[C@H](CO)Cc1ccccc1	6%	19%[57.1 µM]	0%	/	2%	-3%[57.1 µM]
COc1ccc(CNC(=O)C2CCCN(c3nnc(C)c4c(C)n(-c5ccc(C)cc5)nc34)C2)cc1 (stereo not drawn)	-1%	15%	14%	/	/	7%
CC(=O)Nc1nonc1-c1nc2ccccc2n1CC1CC1	-2%	6%	24%	9%	-2%	8%
CC1(C)Cc2c(C#N)c(SCc3ccccc3)nc(N3CCOCC3)c2CO1	-5%	4%	17%	-13%	-3%	-4%
SMILES	mIDH1 inhibitor	rTrxR1 inhibitor	VDR inhibitor	Sfp PPTase inh	PLK1 PBD inh	TrxR1 substrate
CCOc1ccc(S(=O)(=O)NCc2nc3cccnc3n2Cc2ccccc2OC)cc1	10%	22%[57.1 µM]	15%	/	/	1%[57.1 µM]
COc1ccc(CNC(=O)Cc2c(C)c3ccc(O)cc3oc2=O)cc1	-9%	292%	4%	/	/	481%
COc1cc2cnc(-c3ccccc3)c(-c3cccc(C(F)(F)F)c3)c2cc1OC	7%	46%	-24%	/	5%	?
COCCCn1c2nc3ccccc3nc2c2c(=O)n(Cc3ccc(Cl)cc3)cnc21	1%	12%	-4%	?	-7%	19%
C=CCSc1nc2ccccc2n2cnnc12	-1%	-2%	14%	-2%	-5%	-4%
CCC(C)(C)NC(=O)C1CCN(S(=O)(=O)c2ccc3c(c2)CCCN3C(C)=O)CC1	2%	28%[57.1 µM]	-5%	/	/	2%[57.1 µM]
Brc1cc2c(cc1Br)OCCOCCOCCOCCO2	-3%	11%[57.1 µM]	28µM*	8%	4.2µM*	5%[57.1 µM]
COc1ccc(NC(=S)NNc2ccc(S(=O)(=O)Nc3ccccc3C(=O)O)cc2[N+](=O)[O-])cc1	2%	?	-3%	79µM*	8.4µM*	-3%
COc1ccc(C(=O)NCC(c2ccc(N(C)C)cc2)N2CCCC2)c(OC)c1 (stereo not drawn)	-7%	23%[57.1 µM]	9%	/	/	6%[57.1 µM]
COc1ccc(-c2nnc3n2N=C(c2c(OC)cccc2OC)CS3)cc1OC	/	/	/	9%	/	/
COc1cc(OC)c(OC)cc1/C=C/c1cc[n+](C)c2ccccc12	/	-16%	/	/	/	-12%
Cc1ccc(-c2ccc(/C=N/NC(N)=S)o2)cc1	-5%	0%[57.1 µM]	89µM*	20µM*	6µM*	4%[57.1 µM]
CCN(CC)CCC(=O)N1C/C(=C/c2ccccc2)C(=O)/C(=C\c2ccccc2)C1	2%	-62%[57.1 µM]	45µM*	/	-15%	9%[57.1 µM]
COc1ccccc1NC(=O)c1c(NCc2sccc2C)sc2c1CCCCC2	-2%	?	-15%	/	/	4%[57.1 µM]
COc1ccc(NC(=O)C(CC(=O)O)C(C)c2ccccc2)cc1 (stereo not drawn)	6%	11%[11.4 µM]	?	13%	9.5µM*	10%[57.1 µM]
c1ccc(N2CCN(c3nc(NCc4ccco4)c4ccccc4n3)CC2)cc1	-2%	-24%	7%	32µM*	-2%	4%
COC(=O)C1(Cc2ccc(O)c(CC3OC3(C)C)c2)OC(=O)C(O)=C1c1ccc(O)cc1 (stereo not drawn)	-12%	-4%	14%	79µM*	-17%	-2%
NC(=S)c1ccc[n+]([O-])c1	6%	-22%	50µM*	/	19µM*	-10%
O=C(O)[C@@H](c1ccccc1)N1Cc2ccccc2C1=O	-25%	6%[57.1 µM]	-16%	28µM*	-15%	-1%[57.1 µM]
